Compounds with a hit are over-represented: about 2.4% of the library has one in this group of screens.
D2 ag-1 = human D2 receptor agonism in beta-arrestin assay; DiscoveRx PathHunter D2 beta-arrestin, luminescence, 90 min; 100% = 57 uM dopamine signal; activation, % (test concentration not listed); actives 0.084% (n = 360,000); in the data active = activation above about 40%; inconclusive = between about 15% and that limit
Target sequence (P14416 whole entry, looked up): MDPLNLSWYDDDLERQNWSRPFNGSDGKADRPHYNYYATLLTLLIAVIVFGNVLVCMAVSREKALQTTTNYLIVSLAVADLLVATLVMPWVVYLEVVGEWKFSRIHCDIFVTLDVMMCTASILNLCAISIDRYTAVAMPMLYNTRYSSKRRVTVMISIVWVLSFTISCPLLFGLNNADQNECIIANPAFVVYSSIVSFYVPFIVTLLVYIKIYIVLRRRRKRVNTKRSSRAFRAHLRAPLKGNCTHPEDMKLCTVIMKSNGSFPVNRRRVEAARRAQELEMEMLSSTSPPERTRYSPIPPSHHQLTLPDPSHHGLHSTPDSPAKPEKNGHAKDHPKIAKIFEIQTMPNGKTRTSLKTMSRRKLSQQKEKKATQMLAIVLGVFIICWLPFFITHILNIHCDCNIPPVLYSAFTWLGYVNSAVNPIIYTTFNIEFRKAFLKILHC
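DiscoveRx PathHunter D2 beta-arrestin cells (2,100/well) attached overnight, then compound-stimulated 90 min at 37 C in HBSS/10 mM HEPES/0.1% Tween-20 buffer; beta-galactosidase complementation read by luminescence after 1 h at ambient temperature. Dopamine 57 uM final (EC100) as control.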
D2 PAM-1 = positive allosteric modulators of human D2 dopamine receptor; DiscoveRx D2 beta-arrestin cells, luminescence, 90 min; 100% = 57 uM dopamine signal; P14416; actives 0.23% (n = 360,000); AID 624464; potentiation, % (concentration not given with the values); in the data active = potentiation above about 50%; inconclusive = mostly about 30% to 49%
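PathHunter beta-arrestin assay in DiscoveRx D2 cells. Compounds were added with an EC20 of dopamine (50 nM final) for 90 min at 37 deg C. Luminescence was read 1 h after detection reagent, with 57 uM dopamine as the EC100 control.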
D2 PAM-2 = positively modulates the human D2 dopamine receptor allosterically | P14416 | HEK293 T-REx D2, calcium flux, EC20 dopamine potentiation | potentiation, % at 10 µM | actives 0.34% (n = 340,000) | AID 485347;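 active = potentiation over 3 SD above the plate norm, cut at about 30% in these data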
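Using a no-wash calcium dye in inducible, force-coupled HEK293 Trex cells expressing D2, we tracked fluorescence each second for 180 s after compound, then for 180 s after EC20 dopamine to detect augmented signalling.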
D2 ag-2 = activates the human D2 dopamine receptor | HEK293 T-REx D2 cells, calcium flux agonist mode | activation, % at 2 µM | actives 0.53% (n = 340,000);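 active = activation over 3 SD above normal in the single-dose calcium agonist read, cut at about 30% in these data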
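Agonism is scored from calcium flux in a force-coupled, inducible HEK293 cell line expressing D2, read kinetically for 180 s after compound addition against dopamine controls.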
D2 antag = antagonizes the human D2 dopamine receptor; P14416; HEK293 TREx D2 cells, calcium flux, dopamine EC80; inhibition, % at 10 µM; actives 2% (n = 340,000); AID 485344; in the data active = inhibition above about 30%; inactive = below that, where a call was filed
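Measurement of antagonist activity uses fluorescent calcium dye in inducible HEK293 T-REx D2 cells: 10 s baseline, compound addition with 180 s read, EC80 dopamine addition with a further 180 s read.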
Each line names hits and unclear results; the compound was inactive in the other large screens; ! = not confirmed by another sample.

CC(=O)c1ccc2noc(-c3ccccc3)c2c1	D2 ag-1 inconclusive, D2 PAM-1 inconclusive
Cc1ccc(-c2c[n+](Cc3ccc(Cl)c(Cl)c3)c3n2CCC3)cc1	D2 antag 30
Cc1cccc(Cn2ncc(Cl)c(Cl)c2=O)c1	none
CC1CCCN(CCCCOc2cccc(Br)c2)C1 (stereo unspecified)	D2 antag 75
Cc1cc(=O)nc2c3ccccc3n(C(C)C(=O)Nc3cc(F)ccc3F)n12 (stereo unspecified)	none (no result: D2 PAM-2, D2 ag-2, D2 antag)
O=C(NCC1CCCN(Cc2ccccc2F)C1)c1cccc(C(F)(F)F)c1 (stereo unspecified)	D2 antag 31.5
COc1cc(NC(=O)Cn2c(=O)ccc3cc(S(=O)(=O)N4CCCC4)ccc32)cc(OC)c1	none (no result: D2 ag-1, D2 PAM-1, D2 antag)
Fc1ccc(N2CCN(Cc3nnc(-c4ccccc4Cl)o3)CC2)cc1	none (no result: D2 ag-1, D2 PAM-1, D2 antag)
CCc1ccc(C(=O)CSc2nc(-c3ccccc3)nc3c2CCCC3)cc1	none (no result: D2 ag-1, D2 PAM-1, D2 antag)
CCN1/C(=C/c2ccc3cc(C)ccc3[n+]2CC)Sc2ccccc21	D2 ag-2 36
CCOC(=O)C1(Cc2ccccc2)CCN(Cc2cnn(CC)c2)CC1	none
Cc1cccc2cc(C#N)c(SCC(=O)N3CC(=O)Nc4ccccc43)nc12	D2 antag 34
CCn1c(SCC(=O)Nc2ccc(C(C)=O)cc2)nc2ccccc21	none
CN(Cc1nc(-c2ccccn2)no1)S(=O)(=O)c1ccccc1	D2 antag 37 (no result: D2 PAM-2)
CCC(=O)N1CCc2cc(OC)c(OC)cc2C1COc1ccccc1OC (stereo unspecified)	D2 PAM-2 38!
CCc1nn(C(C)C(=O)NCCN2CCN(c3cccc(C)c3C)CC2)c(=O)c2cc3occc3n12 (stereo unspecified)	D2 antag 52
Cc1ccc2[nH]c(=O)c(CN(Cc3ccco3)C(=O)c3ccncc3)cc2c1	none
COc1ccccc1-c1cc(C(=O)N/N=C/c2ccc(C)s2)c2ccccc2n1	D2 antag 48
Cc1cc(Oc2ccc(=O)n(C)n2)nc(SCCOc2ccccc2)n1	none
Nc1nnc(SCC(=O)Nc2ccccc2C(F)(F)F)s1	none (no result: D2 ag-1, D2 PAM-1, D2 antag)
CC(C)(C)OC(=O)N1CCN(C(=O)c2[nH]cnc2C(=O)Nc2ccc(Cl)cc2)CC1	none (no result: D2 PAM-2, D2 ag-2, D2 antag)
C(/C=C/c1ccccc1)=N/N1CCN(c2ccccc2)CC1	none
N/C(=N\OC(=O)c1cc(Cl)ccc1Cl)c1cccnc1	D2 ag-1 inconclusive, D2 PAM-1 73 (no result: D2 ag-2, D2 antag)
Cn1nnc2cc(C(=O)N3CCCCCC3)ccc21	none
COc1cccc(OCC(=O)O)c1	D2 PAM-2 39.5
Cc1cc(C)c(NC(=O)Cn2c(=O)n(CCc3ccccc3)c(=O)c3ccccc32)c(C)c1	none (no result: D2 ag-1, D2 PAM-1, D2 ag-2, D2 antag)
COc1ccc(Cl)cc1NC(=O)CN(C)C(=O)CCC(=O)c1cc(C)sc1C	D2 antag 62
COc1cc(CNc2ccc3[nH]c(=O)[nH]c3c2)cc(Br)c1OCC(=O)NC(C)(C)C	none
COc1cc2c(cc1OC)C(=O)C(Br)CC2 (stereo unspecified)	D2 ag-1 46 (no result: D2 PAM-2, D2 ag-2, D2 antag)
COc1ccc(-c2oc3ncnc(NCCCN(C)C)c3c2-c2ccc(OC)cc2)cc1	D2 antag 54
CCOC(=O)c1c(CN2CCCCC2)oc2ccc(O)cc12	none
CC(C(=O)N1CCN(Cc2ccccc2)CC1)n1ncn2cccc2c1=O (stereo unspecified)	D2 antag 49
COC(=O)c1ccc([N+](=O)[O-])cc1N1C(=O)C2C3CCC(C3)C2C1=O (stereo unspecified)	D2 ag-1 inconclusive, D2 antag 52.7
COC(=O)c1ccccc1NC(=O)Cn1c(=O)n(CCCC(=O)NCc2ccccc2OC)c(=O)c2ccccc21	none (no result: D2 ag-1, D2 PAM-1, D2 ag-2, D2 antag)
C(=C\c1ccccc1)/C=N/N1CCN(Cc2ccccc2)CC1	D2 antag 40.0
O=C(c1ccco1)N1CCN(Cc2ccc(F)cc2)CC1	D2 ag-1 43.9, D2 PAM-1 inconclusive, D2 ag-2 81.3, D2 antag 57.6
COc1ccc(CCNC(=O)Cn2cc(S(=O)(=O)Cc3ccccc3F)c3ccccc32)cc1OC	none (no result: D2 ag-1, D2 PAM-1, D2 ag-2, D2 antag)
S=C1Nc2ccccc2Sc2ccc(Cl)cc21	none
N#Cc1c(F)cccc1N1CCOCC1	D2 PAM-2 34.8
